FECH block: blocks human mitochondrial ferrochelatase activity; purified FECH, Ni-mesoporphyrin absorbance 550 nm; calls only at 10 µM (by protocol); 3.3% of 20,000 active; AID 1671448;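 active means enzyme reaction rate more than 3 SD below the solvent-only control wells on the same plate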;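 further: lower slope than DMSO wells means FECH inhibition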
Target sequence (P22830 whole entry, looked up): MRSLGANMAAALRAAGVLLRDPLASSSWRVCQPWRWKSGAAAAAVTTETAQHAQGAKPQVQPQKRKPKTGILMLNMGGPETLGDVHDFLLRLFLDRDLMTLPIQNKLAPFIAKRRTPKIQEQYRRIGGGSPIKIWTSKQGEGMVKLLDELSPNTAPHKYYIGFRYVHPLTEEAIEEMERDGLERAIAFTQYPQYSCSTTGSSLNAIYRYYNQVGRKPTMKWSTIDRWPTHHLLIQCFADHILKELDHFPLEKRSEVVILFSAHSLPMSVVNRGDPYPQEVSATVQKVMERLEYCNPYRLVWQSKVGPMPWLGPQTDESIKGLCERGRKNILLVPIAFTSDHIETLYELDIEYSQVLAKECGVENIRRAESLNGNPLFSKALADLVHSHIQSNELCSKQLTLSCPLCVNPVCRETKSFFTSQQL
Of the large screens only hits and unclear results are named; the others gave an inactive call. Shown is part of a subset that was picked to be rich in hits.

Cc1nc2nc(Cc3cccc(F)c3)[nH]n2c(=O)c1C	none
COc1ccc(-n2c(CN3CCN(S(=O)(=O)c4cc(F)cc(F)c4)CC3)nc3cccnc32)cc1	none
Cc1ccccc1-c1nc2nc(CNc3ccc(Cl)cc3)cc(=O)n2[nH]1	FECH block active
COc1ccc(Cl)cc1NCc1nc2nc3c(c(=O)n2[nH]1)CCC3	none
O=c1cc(CNc2ccccc2F)nc2nc(NCc3ccc(F)cc3)[nH]n12	none
Cc1ccc2cc(-c3noc(CCC(=O)N(C)Cc4ccccc4)n3)c(=O)[nH]c2c1	none
C=CCNc1nc(SC)nc(-c2ccc(C)cc2)c1C#N	none
CCc1cccc(C)c1NS(=O)(=O)c1cc(C(=O)N2CCCC2)cs1	none
COc1ccc(C(=O)NCc2cc3c(nc2OC)CN(C2CCCC2)C3=O)o1	none
CCc1ccc(NCc2cc(=O)n3[nH]c(NCc4ccc(OC)cc4)nc3n2)cc1	none
CNC(=O)C1CCC(Cn2c(=O)c3sccc3n(CC(N)=O)c2=O)CC1 (configuration not stated)	none
CCOc1ccc(S(=O)(=O)NCc2nc3cccnc3n2Cc2ccccc2OC)cc1	none
CCN(CCNC(=O)C1CCN(c2ccc(-c3ccccc3)nn2)CC1)Cc1ccccc1	FECH block active
CCC(=O)Nc1ccccc1-c1nnc(SCC(=O)Nc2ccc(Cl)c(Cl)c2)[nH]c1=O	none
CC(C)(C)CN1CC(NC(=O)c2ccc(-c3ccn[nH]3)cc2)CC1=O (configuration not stated)	none
Cc1cccc(CN2CCN(CC(=O)Nc3ccc(C)cc3C)S2(=O)=O)c1	none
COc1ccc(OC)c(NC(=O)NCCc2nc3cccnc3n2-c2ccccc2)c1	none
Cc1cc(C)c(NC(=O)CN2CCN(Cc3ccc(F)cc3)S2(=O)=O)c(C)c1	FECH block active
Cc1nn(C)cc1-c1ccnc(NCc2ccon2)n1	none
CCOc1ccc(CNC(=O)COc2nc(CC)nc3onc(-c4ccc(F)cc4)c23)cc1	none
CC1Cc2ccccc2N1S(=O)(=O)c1ccc2c(c1)CCN2C(=O)CCC(=O)N1CCOCC1 (configuration not stated)	none
Cc1ccccc1C1=CCN(c2ncc(NS(=O)(=O)c3ccc(F)c(F)c3)cc2C(=O)O)CC1	none
Cc1cc(NC(=O)c2ccc(C(F)(F)F)cc2)n(-c2ncnc3c2cnn3-c2ccc(F)cc2)n1	none
COc1ccc(NC(C)=O)cc1NC(=O)Cc1csc(NC(=O)Nc2ccccc2OC)n1	none
CC(CN(C)Cc1ccc2cccc(O)c2n1)N1CCOCC1 (configuration not stated)	none
COc1ccccc1Cn1c(CNS(=O)(=O)c2ccc(C(C)(C)C)cc2)nc2cccnc21	FECH block active
Cc1ccc(Nc2nc(N3CCOCC3)nc3c2cnn3-c2ccccc2)cc1C	none
O=c1cc(CNc2ccccc2)nc2nc(NCc3ccc(F)cc3)[nH]n12	none
CC(C)CN(Cc1ccsc1)C(=O)Cn1cnc2ccsc2c1=O	none
CCC1CN(C(=O)c2c[nH]c(C)cc2=O)CCC(=O)N1Cc1ccccc1 (configuration not stated)	none
c1ccc(-c2nc[nH]c2-c2ccnc3ccccc23)cc1	none
Cc1ccc(NCc2cc(=O)n3[nH]c(NCc4ccc(F)cc4)nc3n2)cc1	none
COCCNc1nc(Nc2ccc(OC)cc2)c2cnn(-c3ccccc3)c2n1	none
CCCNc1nc(Nc2ccc(OC)cc2)c2cnn(-c3ccccc3)c2n1	FECH block active
O=C(CN1CCN(Cc2ccc(F)cc2Cl)S1(=O)=O)Nc1ccc(F)c(Cl)c1	none
CNCCNC(=O)c1cnc(N(C)C)nc1C	none
CN1CCCC1CCNC(=O)CCC(=O)NC1CCCC1 (configuration not stated)	none
CC1(C)CNC(=O)c2nc(C3CCCN(C(=O)C4CC4)C3)[nH]c2C1 (configuration not stated)	none
Cc1ccccc1CNS(=O)(=O)c1cc(C(=O)N2CCCC2)cs1	none
Cc1ccc(NC(=O)CN2CCCN(Cc3ccc(Cl)cc3)S2(=O)=O)cc1	none
CCn1c(=O)n(Cc2ccccc2F)c(=O)c2cnc(-c3ccc(OC)cc3)nc21	none
CCOC(=O)c1cc2ccsc2n1CC(=O)N(CC)c1cccc(C)c1	none
COc1ncccc1-c1cnc2n[nH]nc2c1	none
Cc1cccc(NCc2nc3nc4c(c(=O)n3[nH]2)CCC4)c1C	FECH block active
CCCNC(=O)C1CCN(c2ccc(-c3ccccc3)nn2)CC1	none
O=C1CCCN1c1ccc(CNc2nccc(CCC(F)(F)F)n2)cc1	none
CC(C)(C)c1ccc(CN2C(=O)N(c3cc(F)ccc3F)S(=O)(=O)c3ccccc32)cc1	none
CCOc1ccccc1NCc1nc2nc(C(C)C)cc(=O)n2[nH]1	none
COc1cccc(NC(=O)Nc2c(C)nc3nc(C)[nH]n3c2=O)c1	none
Cc1cccc(-n2c(CN3CCN(S(=O)(=O)c4cc(C)c(C)cc4C)CC3)nc3cccnc32)c1	none
CCc1nc2nc(C)c(NC(=O)Nc3cccc(C(F)(F)F)c3)c(=O)n2[nH]1	none
CCc1nc2nc(C)c(NC(=O)Nc3ccc(F)c(Cl)c3)c(=O)n2[nH]1	none
CCc1ccc2oc(=O)cc(CN(C)C(COC)c3ccccn3)c2c1 (configuration not stated)	none
COc1cccc(NCc2nc3nc(C)c(Cc4ccc(Cl)cc4)c(=O)n3[nH]2)c1	FECH block active
Cc1ccc(NS(=O)(=O)c2ccc(N)c(S(N)(=O)=O)c2)c(C)c1	FECH block active
NC(=O)C1CCN(C(=O)c2ccc(CN3C(=O)CCn4nc(-c5cccc(Cl)c5)cc43)cc2)CC1	none
Cc1ccccc1Cc1nnc(NC(=O)CC2CNCCO2)s1 (configuration not stated)	none
CSc1ccccc1NC(=O)CN1c2ccc(C(C)C)cc2-c2ccccc2S1(=O)=O	none
CCc1nc(OCC(=O)NCc2cccc(OC)c2)c2c(-c3ccc(F)cc3)noc2n1	FECH block active
COc1cccc(S(=O)(=O)N2CCN(Cc3nc4cccnc4n3-c3cccc(F)c3)CC2)c1	FECH block active
Cc1ccc(NCc2nc3nc4c(c(=O)n3[nH]2)CCC4)cc1Cl	FECH block active
Cc1ccc(NC(=O)CN2CCCN(Cc3ccc(Cl)cc3)S2(=O)=O)c(C)c1	none
COCCNC(=O)C1CCCN(C2CCN(c3noc(C(C)C)n3)CC2)C1 (configuration not stated)	none
Cc1ccc(N2C(=O)N(Cc3cc(F)cc(F)c3)c3ccccc3S2(=O)=O)c(C)c1	FECH block active
CCOC(=O)CCc1c(C)nc2nc(CNc3cccc(C)c3)[nH]n2c1=O	FECH block active
Cc1nc(CC(=O)Nc2nc3ccc(S(N)(=O)=O)cc3s2)cs1	none
CC(C)(C)c1ccc(S(=O)(=O)N2CCN(Cc3nc4cccnc4n3-c3ccccc3)CC2)cc1	none
Cc1ccc(NC(=O)C(C)NC(=O)CN2CCOC2=O)c(F)c1 (configuration not stated)	none
Cc1ccccc1-c1nc2nc(CNc3ccccc3)cc(=O)n2[nH]1	FECH block active
O=C(Nc1nc2n(n1)C(c1ccccc1Cl)C=C(c1ccc(Cl)cc1)N2)c1ccc(F)cc1 (configuration not stated)	none
O=C(C1CNCCN1C(=O)CCCc1ccccc1)N1CCCC1 (configuration not stated)	none
Cc1nn(C)cc1-c1c(-c2ccccc2)ncn1C(CC(C)C)c1cccnc1 (configuration not stated)	none
CCN1C(SCC(=O)Nc2cc(Cl)ccc2OC)=NS(=O)(=O)c2ccccc21	none
O=c1cc(CN2CCCC2)nc2nc(NCc3ccc(Cl)cc3)[nH]n12	none
CCN1CCN(Cc2cc(=O)n3[nH]c(-c4ccc(C(C)(C)C)cc4)nc3n2)CC1	none
CCc1cccc(N2C(=O)N(Cc3cc(F)cc(F)c3)c3ccccc3S2(=O)=O)c1	FECH block active
Cc1ccc(C)c(NC(=O)CN2CCN(Cc3ccccc3C)S2(=O)=O)c1	none
CCc1cccc(N2C(=O)N(CC(=O)NC3CCCCC3)c3ccccc3S2(=O)=O)c1	none
COc1ccc(NCc2cc(=O)n3[nH]c(NCc4ccc(F)cc4)nc3n2)cc1	none
Cc1cnc(CN(C)CC(=O)Nc2cccc(F)c2C)[nH]1	FECH block active
COc1ccc(CN(Cc2ccc(F)cc2)CC2CCCO2)cn1 (configuration not stated)	none
